In the supplement of paper PMC10981050:
Values joined by “and” are separate entries in the source; they are usually repeats but may differ in a detail not shown here. Identical values can stand only once. Counter-ions that a name gives are not always drawn.

Tests used:
Assay in all cases: cell viability relative to vehicle control; higher = less cytotoxic
Conditions in all cases: 10 µM
K562 = tested on: K562
Summary of the method: (§1)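 CRISPR-edited mutant clones and isogenic wild-type clones from four leukaemia lines were screened against Selleck bioactive, kinase and epigenetic probe libraries, with identity-inconsistent compounds excluded. Each compound was acoustically dispensed at a single 10 µM dose into 384-well plates holding 2000 cells in 50 µL medium per well. After 48 h the supernatant was removed and CellTiter-Glo luminescence was read. Viability was expressed as percent of the on-plate vehicle control and analysed in Genedata Screener.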

MARIMO = tested on: MARIMO
Summary of the method: as §1

MOLM14 = tested on: MOLM14
Summary of the method: as §1

OCI-AML2 = tested on: OCI-AML2
Summary of the method: as §1

Structure (SMILES)	cell viability (K562; SRSF2 genotype: SRSF2 P95H/wt)	cell viability (K562; SRSF2 genotype: SRSF2 wt/wt)	cell viability (MARIMO; SRSF2 genotype: SRSF2 P95H/wt)	cell viability (MARIMO; SRSF2 genotype: SRSF2 wt/wt)	cell viability (MOLM14; SRSF2 genotype: SRSF2 P95H/wt)	cell viability (MOLM14; SRSF2 genotype: SRSF2 wt/wt)	cell viability (OCI-AML2; SRSF2 genotype: P95H/wt)	cell viability (OCI-AML2; SRSF2 genotype: wt/wt)
CN1CCN(c2nc3ccccc3nc2Cl)CC1	96.3% and 106%	98.8%	93.1%	103%	105%	109%	107%	102%
COc1ccc2c(c1)[nH]c1c(C)nccc12 [Harmine hydrochloride]	88.3% and 94.7%	92.7%	79.5%	87.7%	54.3%	66.8%	38.1%	49.9%
C=C[C@@]12CN(C)[C@H]3C[C@]14C(=Nc1ccccc14)[C@@H]1C[C@@H]2[C@@H]3CO1 [Koumine]	99.2% and 99.1%	98.6%	102%	102%	104%	96.2%	101%	101%
O=c1ccc2cc(O[C@@H]3O[C@H](CO)[C@@H](O)[C@H](O)[C@H]3O)c(O)cc2o1 [Aesculin (Esculin)]	104% and 98.9%	100%	96.9%	97.7%	101%	99.7%	95.1%	93.3%
N#CC=C1C=CC(O)C(O)C1OC1OC(CO)C(O)C(O)C1O (configuration not stated) [Lithospermoside]	89.9% and 83.2%	84.3%	86.5%	97.5%	87.4%	91.7%	95%	116%
C=C1[C@H]2C[C@@]3([C@@H]1O)[C@@H](CC2=O)[C@]12[C@@H]4C[C@H]3[C@H]1N(CC)C[C@]4(C)CC[C@@H]2O [Songorine]	96.8% and 99.6%	101%	98%	98.8%	102%	98.4%	103%	103%
C[C@@H]1CC[C@@]2(OC1)O[C@H]1C[C@H]3[C@@H]4CC=C5C[C@@H](O[C@@H]6O[C@H](CO)[C@@H](O[C@@H]7O[C@@H](C)[C@H](O)[C@@H](O)[C@H]7O)[C@H](O)[C@H]6O[C@@H]6O[C@@H](C)[C@H](O)[C@@H](O)[C@H]6O)CC[C@]5(C)[C@H]4CC[C@]3(C)[C@H]1[C@@H]2C [Dioscin (Collettiside III)]	0.8% and 0.73%	0.55%	1.89%	0.64%	0.47%	0.55%	0.51%	0.51%
Cc1cc(SCc2sc(-c3ccc(C(F)(F)F)c(F)c3)nc2C)ccc1OCC(=O)O	100% and 101%	105%	106%	112%	99.7%	103%	95.9%	101%
O=C1C=CC[C@@H]2[C@H]3CCCN4CCC[C@@H](CN12)[C@@H]34 [Sophocarpine]	103% and 107%	102%	108%	111%	106%	106%	98.4%	108%
